Bioassay records from PubChem BioAssay.
BoNT-F LC inh – inhibitors of Botulinum neurotoxin F light chain protease; Multiplex microsphere protease cleavage assay, flow cytometry; inhibition, % at 10 µM; 360,000 tested, 0.22% active; in the data active = inhibition above about 35%, passing the limit was not always enough; inconclusive = no clear call, values can overlap the other calls; note: plate controls were buffer without enzyme for full effect and enzyme alone for no effect
BoNT A protease – BoNT A light chain protease inhibition; inhibition, % at 10 µM; multiplex microsphere protease substrate cleavage, flow cytometry; AID 588499; 360,000 tested, 0.17% active; note: plate controls were buffer without enzyme for full effect and enzyme alone for no effect
Anthrax LF inh2 – inhibitors of Bacillus anthracis lethal factor protease | multiplex microsphere protease cleavage assay, LF | 360,000 tested, 0.12% active | inhibition, % at 10 µM | AID 588501; note: plate controls were buffer without enzyme for full effect and enzyme alone for no effect
MazF activator – activators of E. coli MazEF toxin-antitoxin RNase. P0AE70. AID 504720. activation, % at 20 µM. 350,000 tested, 0.32% active. FAM/BHQ RNA-DNA oligo cleavage fluorescence, 5 h; in the data active = activation above about 50%
Target sequence (P0AE70 whole entry, looked up): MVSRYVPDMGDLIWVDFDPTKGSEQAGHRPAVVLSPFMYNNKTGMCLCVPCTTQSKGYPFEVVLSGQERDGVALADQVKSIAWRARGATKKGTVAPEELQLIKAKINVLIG
Autofluor counter – flagged as autofluorescent in microsphere protease counterscreen; compound autofluorescence counterscreen, microsphere flow cytometry; stronger effect = higher value; fluorescence intensity (concentration not given with the values); 360,000 tested, 3.1% active; AID 624483; in the data active = fluorescence intensity above about 16000; inconclusive = no clear call, values can overlap the other calls
Active calls of the source: *; ? = inconclusive; . = no result given. Rows were chosen to be rich in hits. Some 3.7% of all compounds tested hit in one or more screens of this group. Cut-off read from the data, not from the text of the source, unless noted: active = inhibition above about 30%; inconclusive = no clear call, values can overlap the other calls; inactive = below that.

SMILES	BoNT-F LC inh	BoNT A protease	Anthrax LF inh2	MazF activator	Autofluor counter
COc1ccc(C(=O)CSc2nnc(-c3ccc(S(=O)(=O)N4CCOCC4)cc3)o2)cc1	-4	-3	-1	-8	20449*
CCOC(=O)COc1ccc(S(=O)(=O)Nc2cccc(SC)c2)cc1	-5	-3	0	-16	21447*
CC1CCN(C(=O)c2ncn3c2c(=O)[nH]c2cccnc23)CC1	-5	0	-7	9	3773
Cn1c(C(O)c2ccccc2F)nc(Cl)c1Cl (configuration not stated)	0	0	-2	-1	22133*
Nc1nc(SCCO)[nH]c(=O)c1NC(=O)c1ccco1	-104	-66	-17	-3	19769*
Cc1cc(NS(=O)(=O)c2ccc(NC(=O)COc3ccccc3Cl)cc2)no1	-9	-4	-4	-5	24447*
CCOC(=O)N1CCN(C(=O)c2cccn3c(=O)c4cc(Br)ccc4nc23)CC1	-1	1	-7	3	4184
O=C(CCCc1ccccc1)Nc1ccc(Br)cc1F	-26	-1	32*	1	3547
COCCCN1C(=O)C(CC(=O)NCCc2ccccn2)CC(C(=O)N2CCCCCC2)=C1C (configuration not stated)	-8	-1	-2	.	6203
Cc1cccnc1C(NC(=O)C1CCN(CCCOc2ccccc2)CC1)c1ccc(F)cc1 (configuration not stated)	8	0	-3	.	3577
COc1ccc(C(=O)Nn2c(C3CCC3)nc3ccccc3c2=O)c(OC)c1	7	4	-8	4	18494*
O=C(CSc1nnc(SCc2ccc(Cl)cc2)s1)N/N=C/c1c[nH]c2ccccc12	-3	0	1	64*	2067
COC(=O)C1CCN(C(=O)c2ccccc2NC(C)=O)CC1	4	0	-5	1	8333
CCC(=O)c1cc2c(cc1NC(=O)c1ccc(C)cc1)OCCO2	5	?	0	-12	20255*
O=C(NCCN1C(=O)S/C(=C\c2ccc(Cl)c([N+](=O)[O-])c2)C1=O)C1=COCCO1	-9	-2	1	7	5793
CCN(CC(=O)Nc1ccc(NC(C)=O)cc1)C(=O)c1ccc(N(C)S(=O)(=O)c2ccc(C)cc2)cc1	4	0	-2	-1	3684
CC(C)(C)[C@@H]1COC(=O)[C@H](Cc2ccc(F)cc2)CC/C=C\C[C@@H](CC(=O)NCCO)C(=O)N1	-8	0	1	0	2934
Cc1ccc(C)c(Cn2nnc3c(=O)[nH]c(C4CCCN(C(=O)CC(C)C)C4)nc32)c1 (configuration not stated)	0	5	-8	3	21556*
COc1ccc(-c2nc(C#N)c(NCc3ccccc3Cl)o2)cc1	4	?	0	-11	20055*
CC(C)C(=O)c1cc2c(cc1NC(=O)c1cccs1)OCCO2	-4	-2	-4	-9	23207*
CCN(CC)CCCN=C(C)c1c(O)n(-c2ccccc2)c(=O)[nH]c1=O	0	?	-2	-7	22362*
O=C(C[C@@H]1C/C=C\CCC(=O)OC[C@H](Cc2ccccc2)NC1=O)N[C@@H](CO)Cc1ccccc1	-9	0	-4	3	3322
Cc1noc(C)c1C(=O)OCC(=O)Nc1ncc(C(F)(F)F)cc1Cl	0	-1	-2	2	3559
COc1ccncc1-c1ccc(C2=CC(=O)CC(C)(C)C2=O)cc1	5	5	5	5	3319
COc1ccc(C(=O)c2ccc(N3CCOCC3)c([N+](=O)[O-])c2)cc1	3	0	1	11	4446
SMILES	BoNT-F LC inh	BoNT A protease	Anthrax LF inh2	MazF activator	Autofluor counter
COc1ccc(Br)cc1C(=O)Nc1ccccc1N1CCCC1	-14	-2	-1	-1	6629
COC(=O)C1=C(C)N=c2s/c(=C/c3ccoc3)c(=O)n2C1c1ccccc1 (configuration not stated)	5	4	0	88*	21630*
Cc1cc(C(=O)COC(=O)c2cnccn2)c(C)n1-c1ccc(Br)cc1	-11	-1	-2	-4	3518
CCCOC(=O)Nc1nnc(CCC)s1	10	7	2	1	21272*
Cc1nnc(SCC(=O)Nc2cccc(C(F)(F)F)c2)n1Cc1ccco1	-17	0	-2	3	3531
CCN(CC)S(=O)(=O)N1CCC(C(=O)NCCN2CCOCC2)CC1	3	3	0	2	22119*
Cc1cc(=O)oc(C)c1C(=O)NCC1COc2ccccc2O1 (configuration not stated)	6	6	-6	-2	20933*
C[C@H](CO)N1C[C@H](C)[C@H](CN(C)C(=O)Nc2ccc(C(F)(F)F)cc2)OCc2cnnn2CCCC1=O	-4	0	0	-1	2917
Cc1cccc(NC(=O)c2cccc3c2C(=O)c2ccccc2-3)c1	0	0	0	2	23188*
